Compounds without any hit were thinned out: in the full panel of roughly 79,000, 15% have a hit. Values without a mark were called inactive. Active and inactive are the calls of the source. No stated cut-off is given here; in the data, active means growth inhibition above about 70%; inactive means the rest. Where a SMILES comes first, the peptide text is derived from it. The star is where a group is joined. Boc = CC(C)(C)OC(=O)*

The nature of assay [1]: NCI Yeast Anticancer Drug Screen. Data for the rad50 strain (AID 155).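 Further: 0% = growth of vehicle-only cultures of the same strain.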 The settings on record: S. cerevisiae rad50 strain growth inhibition; at 50.0 µM; active compounds read high. The gist of the method:
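Inhibition values express reduced yeast growth in compound-treated cultures relative to vehicle-treated controls.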

Assay [2] can be described thus: NCI Yeast Anticancer Drug Screen. Data for the mec2-1 strain (AID 157). Conditions: S. cerevisiae mec2-1 strain, at 50.0 µM, active compounds read high. Summed up: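 Test agents were screened against the mec2-1 yeast strain, with defined DNA repair or cell cycle alteration. Growth was scored as inhibition against vehicle-only controls.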
Assay [3] in a line: NCI Yeast Anticancer Drug Screen. Data for the sgs1 mgt1 strain (AID 161).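 Further: 0% = growth of cultures given vehicle only.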 The settings on record: S. cerevisiae sgs1 mgt1 strain, at 50.0 µM, active compounds read high. The gist of the method: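 Read-out: growth inhibition vs vehicle controls. Cells: mutant yeast strain deficient in DNA damage repair.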
Assay [4] in a line: NCI Yeast Anticancer Drug Screen. Data for the cln2 rad14 strain (AID 165).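 Further: 0% = growth equal to vehicle treated cultures.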 The settings on record: S. cerevisiae cln2 rad14 strain, at 50.0 µM, active compounds read high. The gist of the method: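 Growth of compound-exposed yeast (cln2 rad14 genotype) measured and expressed as inhibition relative to vehicle.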
The nature of assay [5]: NCI Yeast Anticancer Drug Screen. Data for the bub3 strain (AID 167). The settings on record: S. cerevisiae bub3 mutant strain, at 50.0 µM, active compounds read high. Summed up:
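Steps: expose the mutant yeast strain to compound; grow alongside vehicle-treated cultures; measure growth; express inhibition against the vehicle cultures.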

Assay [6] in a line: NCI Yeast Anticancer Drug Screen. Data for the mlh1 rad18 strain (AID 175). The settings on record: S. cerevisiae mlh1 rad18 strain growth inhibition; at 50.0 µM; active compounds read high. Summed up:
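In this whole-cell yeast screen, a strain with altered DNA damage repair is challenged with compound, and its growth is measured against matched vehicle-treated controls.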

`O=CNn1cn[nH]c1=S`: the growth inhibition in assay [1] was 1.9%; in assay [2], -2.65%; in assay [3], -17.6%; in assay [4], 4.25%; in assay [5] it was 8.75%; in assay [6], 6.95%.
For `O=C(/C=C/C(=O)c1ccc(O)cc1)Oc1ccccc1`, the growth inhibition in assay [1] was 33.1%; in assay [2], -3.75%; in assay [3], 1.1%; in assay [4], -15.3%; in assay [5] it was 12.9%; in assay [6] it was 18.1%.
With `COC(=O)C(Cc1c[nH]c2ccccc12)NC(=O)C(Cc1c[nH]c2ccccc12)NC(=O)C(Cc1c[nH]c2ccccc12)NC(=O)C(Cc1c[nH]c2ccccc12)NC(=O)OC(C)(C)C` (stereo unspecified) (Boc-WWWW-OMe; configuration not given here), the growth inhibition in assay [1] was 3.35%; in assay [2], -4.65%; in assay [3], -2.05%; in assay [4] it was 23.4%; in assay [5], 4.65%; in assay [6], 6.2%.
`OCC(O)c1ccc(Cl)cc1` (stereo unspecified): the growth inhibition was -23% in assay [1]; -17.6% in assay [2]; -14.8% in assay [3]; -14% in assay [4]; -15.8% in assay [5]; -0.3% in assay [6].
Regarding `COc1ccc(/C=C2/CCOC2=O)cc1`, the growth inhibition in assay [1] is 44.1%; in assay [2], 18.7%; in assay [3] it was 11.4%; in assay [4], -9.3%; in assay [5], -2.6%; in assay [6], 28.8%.
Regarding `Cc1nc(-c2ccccc2)ncc1C(O)CN1CCOCC1` (stereo unspecified), the growth inhibition in assay [1] was 12.8%; in assay [2], 11.2%; in assay [3], 17.4%; in assay [4], 13.7%; in assay [5], -23%; in assay [6] it was 6.95%.
As for `O=C(O)C1C2OC3C(OC(=O)C31)C2Cl` (stereo unspecified), the growth inhibition is -4.5% in assay [1]; 6% in assay [2]; 9.85% in assay [3]; -14.3% in assay [4]; -6.5% in assay [5]; -12.3% in assay [6].
`Cn1c(=O)c2ccccc2c2cc([N+](=O)[O-])ccc21`: the growth inhibition is -11.8% in assay [1]; -5.05% in assay [2]; -18.5% in assay [3]; 1.1% in assay [4]; 12.7% in assay [5]; -4.2% in assay [6].
With `Cc1nn(C(N)=S)c(C)c1N=Nc1ccc(O)cc1`, the growth inhibition in assay [1] was -5.2%; in assay [2], -4.2%; in assay [3], -4.9%; in assay [4], -29.8%; in assay [5] it was -11.2%; in assay [6], 15.9%.
Consider `CC1(C)CC(=NNC(N)=S)CC(C)(C)N1`, for which the growth inhibition is 1.3% in assay [1]; -7.2% in assay [2]; 14.3% in assay [3]; -51.9% in assay [4]; -16.2% in assay [5]; -0.95% in assay [6].
In the case of `CC1CC/C(=N\O)CCCCC(=O)O1` (stereo unspecified), the growth inhibition in assay [1] is -3.45%; in assay [2], -0.35%; in assay [3], 2.15%; in assay [4], -33.4%; in assay [5] it was 2.9%; in assay [6], 0.85%.
For the molecule `COc1ccc(-c2c(C#N)c(N)nc(C)c2-c2ccccc2)cc1`, the growth inhibition in assay [1] is -26.4%; in assay [2], -10.8%; in assay [3], -6.85%; in assay [4], -24.6%; in assay [5], -5.65%; in assay [6], 16.9%.
Take `CC[N+](CC)(CCO)CCCCCCCCCC[N+](CC)(CC)CCO`: the growth inhibition in assay [1] is 29.6%; in assay [2], -4.15%; in assay [3], 10.6%; in assay [4] it was -15.3%; in assay [5], -1.15%; in assay [6], 9.2%.
Turning to `CCCCOC(=O)C1CC2OC2CC1C(=O)OCCOCCOC(=O)C1CC2OC2CC1C(=O)OCCCC` (stereo unspecified), the growth inhibition is -18.3% in assay [1]; -6.45% in assay [2]; -14.4% in assay [3]; -39.9% in assay [4]; 14.6% in assay [5]; -42.5% in assay [6].
Regarding `Nc1ncnc2c1c1cncnc1n2C1OC(CO)C(O)C1O` (stereo unspecified), the growth inhibition in assay [1] is 9.55%; in assay [2] it was -4.75%; in assay [3], -9.55%; in assay [4], 16.1%; in assay [5], 7.45%; in assay [6], 17.1%.
Consider `C[N+](C)(CCNc1ccc(NCC[N+](C)(C)Cc2ccc([N+](=O)[O-])cc2)c2c1C(=O)c1c(O)ccc(O)c1C2=O)Cc1ccc([N+](=O)[O-])cc1`, for which the growth inhibition was 72.2% (active) in assay [1]; 84.6% (active) in assay [2]; 77.9% (active) in assay [3]; 78.1% (active) in assay [4]; 76.7% (active) in assay [5]; 76.8% (active) in assay [6].
As for `ClC1CCCCC1`, the growth inhibition in assay [1] is -12.8%; in assay [2], -2.55%; in assay [3], -0.35%; in assay [4] it was -7.95%; in assay [5], -7.2%; in assay [6], -31.2%.
For the molecule `CS(=O)(=O)N/N=C1/C=C2C/C(=N\NS(C)(=O)=O)C=C2C1`, the growth inhibition in assay [1] was 27.6%; in assay [2], -0.7%; in assay [3] it was 47.5%; in assay [4], 30.2%; in assay [5], -1.2%; in assay [6] it was 43.7%.
On to `Cc1ccc(NC(=O)Oc2ccc(Br)cc2Br)c([N+](=O)[O-])c1`, for which the growth inhibition in assay [1] is 9.3%; in assay [2], -1.5%; in assay [3] it was 13.7%; in assay [4], 11.2%; in assay [5], 4.55%; in assay [6], -6.9%.
As for `Cc1ccc(CCn2cnc3c(N(CCO)CCO)ncnc32)cc1`, the growth inhibition in assay [1] was -8.45%; in assay [2], 23.8%; in assay [3], -6.85%; in assay [4], 15.6%; in assay [5], 7.95%; in assay [6], -9.6%.
As to `O=C(CC(=O)C1CCOC1=O)C(=O)Nc1cccc(Cl)c1` (stereo unspecified), the growth inhibition in assay [1] is -13.8%; in assay [2] it was -8.55%; in assay [3], 5.5%; in assay [4] it was -10.7%; in assay [5], -12%; in assay [6] it was 21.4%.

Values taken from PubChem BioAssay (NCI).
